This is an account of results in the OligoGym collection.
Also: reference of the scale not given here.

The target in the first assay is CNGB1. The assay is described as follows: pooled miR-30 sensor sort-seq; sequence = guide strand. The following applies: shRNA.
On to TCGCATGTCCTTTTTGTCCGTA, for which the sensor-assay potency score (higher = more potent) was -0.378. TGGGCTGGTACTGACATCCTGG registered a sensor-assay potency score (higher = more potent) of -0.698. TTGTCCGTAATGATGTCCCCGC yielded a sensor-assay potency score (higher = more potent) of -0.775.

TAGTAGGTCTGTCCGGCGGTGG registered a sensor-assay potency score (higher = more potent) of -0.909.

In the case of TACATCAGGTTGGTCAGCGGGT, the sensor-assay potency score (higher = more potent) is -0.543. TAGGTAATCCATCAGCAGCCAG came in with a sensor-assay potency score (higher = more potent) of -1.07. Still for that read-out and setting: in the case of TTGACGTCTTGCGAGCTCTTGG it was -0.581. On to TTCACCGTGCTGTCCATGCAGC, for which the sensor-assay potency score (higher = more potent) was -0.762. With TAAGCTGGAACCACCTCTGTAC, the sensor-assay potency score (higher = more potent) was determined as 0.05.

The target of another assay is CNN2. The assay is described as above. The following applies: shRNA.
TAGCACTCTCTCCACTGTCCTT registered a sensor-assay potency score (higher = more potent) of -0.91. Take AATACTTCCTGAAACTTGCGGG: the sensor-assay potency score (higher = more potent) worked out at 0.259. The same measure, in the same setting: in the case of TTGGACAGGTTTTCTAGCTGGT it was 0.325; in that of TTGGGGTCATATATCTGCCGGC, -0.73.

In turn, TCTGTTGGTCTGAAGGTCCTAG had a sensor-assay potency score (higher = more potent) of 0.303. For the sequence TCATAGAGATGCCTTCTCGTGC, the sensor-assay potency score (higher = more potent) was -0.57. Consider TTTCTTTTGTGAATACTTCCTG, for which the sensor-assay potency score (higher = more potent) worked out at 0.659. TAGCTTGTTCATGAGTGTGCAT: the sensor-assay potency score (higher = more potent) was -0.436. Turning to TTGACTGGCAGCACTGAACGGG, the sensor-assay potency score (higher = more potent) is -0.107. The sequence TTGGACAGGAGCCGGTTCTTGA yielded a sensor-assay potency score (higher = more potent) of -0.733. For the sequence TGTAGCTTGTTCATGAGTGTGC, the sensor-assay potency score (higher = more potent) turned out to be 0.544. On the same count and under the same terms, then ATGAGTGTGCATAAGATAGTTC, with -0.603; and TTCTTTTGTGAATACTTCCTGA, with -0.256.

Sequence TTGGTATCATAGATGTGCCGCC registered a sensor-assay potency score (higher = more potent) of -0.285. TCATATTTGGACAGGAGCCGGT came in with a sensor-assay potency score (higher = more potent) of -0.85.

The sequence TTGTCGGTTCCCAGCTTGGTAT showed a sensor-assay potency score (higher = more potent) of -1.75.

Regarding TTGATGAAGTTGGACAGGTTTT, the sensor-assay potency score (higher = more potent) was -0.865. In turn, TGTCACACTTGTCGGTTCCCAG returned a sensor-assay potency score (higher = more potent) of -0.793.

Sequence TAGCTGGTGCCAGTTCTGCATG showed a sensor-assay potency score (higher = more potent) of -1.58. Still for that read-out and setting: then TTGCGTTTGGTCCACAGTCGTA, with -1.13; and TAAGATAGTTCCATCCTTCAGG, with -0.219; and TGGCTGGCACACTTGTTCGTGC, with -1.46. On the same count and under the same terms, then TATTTCACATTATCTCACGGAG, with -0.296. With TAGAGATGCCTTCTCGTGCCGT, the sensor-assay potency score (higher = more potent) was -0.0875.

Another assay deals with CNOT1. The assay is described as above. The following applies: shRNA.
Regarding TATTCTTCAAACAAGTTCCTTA, the sensor-assay potency score (higher = more potent) worked out at 0.402. TTGAAATCCAGGATGGTCCAGT registered a sensor-assay potency score (higher = more potent) of 0.513.

TATCTCTTTACTAAAGTGCTGG had a sensor-assay potency score (higher = more potent) of -0.169. With TTTTGTGTCATATTTGACTGTG, the sensor-assay potency score (higher = more potent) came out at 0.162.

For TAACTTTAAGTCATGCTCCTGA, the sensor-assay potency score (higher = more potent) is 0.328.

Sequence TTCCTTTAGCTCTTCAACCTTT registered a sensor-assay potency score (higher = more potent) of -0.326. TAGGTGAAGATCATACTGCTGC displayed a sensor-assay potency score (higher = more potent) of 0.544.
